# Assay results from PubChem BioAssay (NCATS).
# Results filed as inconclusive are left out. A number with no mark means an inactive call. Calls of active or inactive are those of the source. Calls follow the shape of the dose curve; as a rule, active = well fitted inhibition curve with a large enough effect; inconclusive = small, poorly fitted or top-dose-only effect; inactive = flat fitted curve, though single readings scatter.
# What was measured:
# CRL-7250 = normal cell line; test: Cytotoxic Profiling of Annotated Libraries Using Quantitative High-Throughput Screening (AID 1296008); conditions: Five cell lines viability, CellTiter-Glo ATP luminescence, 48-72 h; max response: stronger effect = lower value; also: potency is read from the fitted curve at half-maximal effect; as to max response: % is scaled to controls: 0 for no effect and ±100 for the full control effect
# How it was run: (§1)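 Cells exposed to compounds for 48 or 72 hr at 37 degrees Celsius. Viability read as ATP-coupled luminescence with CellTiter-Glo after 10 min at room temperature.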
# HEK293 = test: as above; conditions: Five cell lines viability, CellTiter-Glo ATP luminescence, 48-72 h; max response: stronger effect = lower value
# How it was run: as §1
# HaCat [1] = test: as above; conditions: Five cell lines viability, CellTiter-Glo ATP luminescence, 48-72 h; max response: stronger effect = lower value
# How it was run: as §1
# NIH3T3 = test: as above; conditions: Five cell lines viability, CellTiter-Glo ATP luminescence, 48-72 h; max response: stronger effect = lower value
# How it was run: as §1
# HACAT [2] = test: qHTS assay to identify novel small-molecules to repurpose for Merkel cell carcinoma treatment (AID 1296009); conditions: MCC and control cell lines, CellTiter-Glo viability, 72 h; at 44.8 µM (top of the series) unless noted
# How it was run: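 Cells were treated for 72 hr at 37 degree celsius with compounds in 8- or 11-point dose response. Viability was read by CellTiter-Glo luminescence, normalized to no-cell (cytotoxicity) and DMSO controls.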
# KB-3-1 = test: Cytotoxic Profiling of Annotated Libraries Using Quantitative High-Throughput Screening (AID 1296008); conditions: Five cell lines viability, CellTiter-Glo ATP luminescence, 48-72 h; max response: stronger effect = lower value; also: potency is read from the fitted curve at half-maximal effect; as to max response: % is scaled to controls: 0 for no effect and ±100 for the full control effect
# How it was run: as §1
# Also: nearly all actives have a fitted effect of over 60% in size.
structure (smiles),measurement,setting,value
FC(F)(F)c1ccc(/C=C/c2nc(COc3ccc(CCCCn4ccnn4)cc3)co2)cc1,Potency,CRL-7250,0.0651 µM (active)
same,Potency,HEK293,0.0291 µM (active)
same,max response,HaCat [1],-23.7%
same,max response,NIH3T3,-18.7%
CC(C)C[C@@H]1NC(=O)[C@@H]2C[C@@]34C[C@@H]5[C@@]6(C)CCCC(C)(C)C6CC[C@@]5(C)N(c5ccccc53)[C@H]4N2C1=O (some centres not stated),Potency,CRL-7250,0.502 µM (active)
same,Potency,HEK293,0.796 µM (active)
same,outcome,HaCat [1],inactive
same,max response,NIH3T3,-3.44%
same,outcome,HACAT [2],inactive [at 17.4 µM]
N#Cc1cc(-c2ccnc(Nc3ccc(N4CCOCC4)cc3)n2)ccc1OC1CCOCC1,Potency,CRL-7250,4.11 µM (active)
same,Potency,HEK293,7.31 µM (active)
same,outcome,HaCat [1],inactive
same,Potency,NIH3T3,11.6 µM (active)
same,outcome,HACAT [2],inactive
CC(C)(C)c1ccc(C(=O)Nc2cc(Cl)c(Br)cc2C(=O)O)cc1,max response,CRL-7250,-0.778%
same,Potency,HEK293,23.1 µM (active)
same,max response,HaCat [1],-1.9%
same,max response,NIH3T3,-19.1%
Cc1cccc(CC(=O)N2CCc3c2ccc(-c2cn(C)c4ncnc(N)c24)c3F)n1,Potency,CRL-7250,1.84 µM (active)
same,Potency,HEK293,5.8 µM (active)
same,outcome,HaCat [1],inactive
same,max response,NIH3T3,3.48%
same,outcome,HACAT [2],inactive
COc1cc(Br)c(S(=O)(=O)Nc2ccc(Cl)c(O[C@@H]3CCN(C)C3)c2)cc1OC,outcome,CRL-7250,inactive
same,Potency,HEK293,7.31 µM (active)
same,outcome,HaCat [1],inactive
same,max response,NIH3T3,-15.8%
same,outcome,HACAT [2],inactive
COc1ccc2cc3c(NC(=O)c4ccco4)nn(C)c3nc2c1,Potency,KB-3-1,13 µM (active)
NCCOc1cc(C(=O)Nc2cc(OCCN)c3ccccc3n2)nc(C(=O)Nc2cc(OCCN)c3ccccc3n2)c1,Potency,CRL-7250,7.31 µM (active)
same,Potency,HaCat [1],2.63 µM (active)
same,Potency,KB-3-1,16.4 µM (active)
